# In PMC11006913:
# How the values were obtained:
# Assay in all cases: PBM; 200 nM protein, PBS
# Conditions in all cases: dsDNA, one strand shown
# HOXB4 [1] = molecular target: HOXB4 (Homo sapiens, UniProt P17483 148-234)
# HOXB4 [2] = molecular target: HOXB4 (Homo sapiens, UniProt P17483 148-234, V174I)
# ALX1 [3] = molecular target: ALX1 (Homo sapiens, UniProt Q15699 118-204, L144V)
# ALX1 [4] = molecular target: ALX1 (Homo sapiens, UniProt Q15699 118-204, L144R)
# ALX1 [5] = molecular target: ALX1 (Homo sapiens, UniProt Q15699 118-204)
# Sequence of ALX1 (Homo sapiens, UniProt Q15699 118-204) (Q15699 118-204): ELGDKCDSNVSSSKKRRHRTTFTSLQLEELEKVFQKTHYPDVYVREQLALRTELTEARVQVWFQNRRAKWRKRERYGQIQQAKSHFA
# VAX1 [6] = molecular target: VAX1 (Homo sapiens, UniProt Q5SQQ9 86-172)
# Sequence of VAX1 (Homo sapiens, UniProt Q5SQQ9 86-172) (Q5SQQ9 86-172): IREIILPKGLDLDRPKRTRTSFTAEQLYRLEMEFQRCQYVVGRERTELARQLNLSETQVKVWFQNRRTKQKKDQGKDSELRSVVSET
# VAX1 [7] = molecular target: VAX1 (Homo sapiens, UniProt Q5SQQ9 86-172, T142I)
# Sequence of VAX1 (Homo sapiens, UniProt Q5SQQ9 86-172, T142I) (Q5SQQ9 86-172 T142I): as the sequence (Q5SQQ9 86-172) above, with T57I counted along it
# VAX1 [8] = molecular target: VAX1 (Homo sapiens, UniProt Q5SQQ9 86-172, K157R)
# Sequence of VAX1 (Homo sapiens, UniProt Q5SQQ9 86-172, K157R) (Q5SQQ9 86-172 K157R): as the sequence (Q5SQQ9 86-172) above, with K72R counted along it
# HOXD13 [9] = molecular target: HOXD13 (Homo sapiens, UniProt P35453 263-343, T313R)
# Sequence of HOXD13 (Homo sapiens, UniProt P35453 263-343, T313R) (P35453 263-343 T313R): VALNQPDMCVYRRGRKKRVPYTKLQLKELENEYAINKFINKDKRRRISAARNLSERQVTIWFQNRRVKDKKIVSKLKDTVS
# HOXD13 [10] = molecular target: HOXD13 (Homo sapiens, UniProt P35453 263-343)
# Sequence of HOXD13 (Homo sapiens, UniProt P35453 263-343) (P35453 263-343): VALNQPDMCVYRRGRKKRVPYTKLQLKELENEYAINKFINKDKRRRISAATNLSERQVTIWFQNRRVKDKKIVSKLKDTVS
# ALX3 [11] = molecular target: ALX3 (Homo sapiens, UniProt O95076 139-225)
# Sequence of ALX3 (Homo sapiens, UniProt O95076 139-225) (O95076 139-225): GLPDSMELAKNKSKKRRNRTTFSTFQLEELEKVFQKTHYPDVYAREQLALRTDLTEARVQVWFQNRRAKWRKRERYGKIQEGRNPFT
# ALX3 [12] = molecular target: ALX3 (Homo sapiens, UniProt O95076 139-225, L168Q)
# Sequence of ALX3 (Homo sapiens, UniProt O95076 139-225, L168Q) (O95076 139-225 L168Q): as the sequence (O95076 139-225) above, with L30Q counted along it
# HOXD13 [13] = molecular target: HOXD13 (Homo sapiens, UniProt P35453 263-343, T313A)
# Sequence of HOXD13 (Homo sapiens, UniProt P35453 263-343, T313A) (P35453 263-343 T313A): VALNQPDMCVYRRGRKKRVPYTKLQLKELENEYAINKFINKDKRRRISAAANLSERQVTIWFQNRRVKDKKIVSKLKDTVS
# ALX3 [14] = molecular target: ALX3 (Homo sapiens, UniProt O95076 139-225, L168V)
# Sequence of ALX3 (Homo sapiens, UniProt O95076 139-225, L168V) (O95076 139-225 L168V): as the sequence (O95076 139-225) above, with L30V counted along it
# ALX3 [15] = molecular target: ALX3 (Homo sapiens, UniProt O95076 139-225, N203S)
# Sequence of ALX3 (Homo sapiens, UniProt O95076 139-225, N203S) (O95076 139-225 N203S): as the sequence (O95076 139-225) above, with N65S counted along it
# PROP1 [16] = molecular target: PROP1 (Homo sapiens, UniProt O75360 56-141)
# Sequence of PROP1 (Homo sapiens, UniProt O75360 56-141) (O75360 56-141): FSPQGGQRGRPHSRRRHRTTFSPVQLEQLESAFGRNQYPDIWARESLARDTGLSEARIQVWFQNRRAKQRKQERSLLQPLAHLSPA
# PROP1 [17] = molecular target: PROP1 (Homo sapiens, UniProt O75360 56-141, R99H)
# Sequence of PROP1 (Homo sapiens, UniProt O75360 56-141, R99H) (O75360 56-141 R99H): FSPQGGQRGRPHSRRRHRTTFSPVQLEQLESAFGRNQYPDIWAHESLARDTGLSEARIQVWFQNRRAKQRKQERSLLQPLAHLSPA
# PROP1 [18] = molecular target: PROP1 (Homo sapiens, UniProt O75360 56-141, F88S)
# Sequence of PROP1 (Homo sapiens, UniProt O75360 56-141, F88S) (O75360 56-141 F88S): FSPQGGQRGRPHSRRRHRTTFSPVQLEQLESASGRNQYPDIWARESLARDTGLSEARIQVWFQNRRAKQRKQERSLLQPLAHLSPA
# Sequence of HOXB4 (Homo sapiens, UniProt P17483 148-234, V174I) (P17483 148-234 V174I): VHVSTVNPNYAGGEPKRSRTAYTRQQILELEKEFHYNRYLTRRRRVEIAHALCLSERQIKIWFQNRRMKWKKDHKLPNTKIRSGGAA
# Sequence of HOXB4 (Homo sapiens, UniProt P17483 148-234) (P17483 148-234): as the sequence (P17483 148-234 V174I) above, with I27V counted along it
# Sequence of ALX1 (Homo sapiens, UniProt Q15699 118-204, L144R) (Q15699 118-204 L144R): as the sequence (Q15699 118-204) above, with L27R counted along it
# Sequence of ALX1 (Homo sapiens, UniProt Q15699 118-204, L144V) (Q15699 118-204 L144V): as the sequence (Q15699 118-204) above, with L27V counted along it
sequence,measurement,setting,value
AATCAAGG,binding signal,HOXB4 [1],"10.3 upbm affinity estimate (log intensity, higher = more binding, comparable within an allelic series)"
same,binding signal,HOXB4 [2],"10.5 upbm affinity estimate (log intensity, higher = more binding, comparable within an allelic series)"
CCTCACCG,binding signal,HOXB4 [1],"7.41 upbm affinity estimate (log intensity, higher = more binding, comparable within an allelic series)"
same,binding signal,HOXB4 [2],"7.32 upbm affinity estimate (log intensity, higher = more binding, comparable within an allelic series)"
GATCGTTA,binding signal,HOXB4 [1],"12.3 upbm affinity estimate (log intensity, higher = more binding, comparable within an allelic series)"
same,binding signal,HOXB4 [2],"12.8 upbm affinity estimate (log intensity, higher = more binding, comparable within an allelic series)"
CCTGCGTC,binding signal,HOXB4 [1],"7.55 upbm affinity estimate (log intensity, higher = more binding, comparable within an allelic series)"
same,binding signal,HOXB4 [2],"7.44 upbm affinity estimate (log intensity, higher = more binding, comparable within an allelic series)"
CACGCCGA,binding signal,HOXB4 [1],"7.66 upbm affinity estimate (log intensity, higher = more binding, comparable within an allelic series)"
same,binding signal,HOXB4 [2],"7.67 upbm affinity estimate (log intensity, higher = more binding, comparable within an allelic series)"
ATGAGTTA,binding signal,HOXB4 [1],"10.4 upbm affinity estimate (log intensity, higher = more binding, comparable within an allelic series)"
same,binding signal,HOXB4 [2],"10.6 upbm affinity estimate (log intensity, higher = more binding, comparable within an allelic series)"
AGACCTAG,binding signal,HOXB4 [1],"7.5 upbm affinity estimate (log intensity, higher = more binding, comparable within an allelic series)"
same,binding signal,HOXB4 [2],"7.5 upbm affinity estimate (log intensity, higher = more binding, comparable within an allelic series)"
GCAATTTA,binding signal,HOXB4 [1],"11.5 upbm affinity estimate (log intensity, higher = more binding, comparable within an allelic series)"
same,binding signal,HOXB4 [2],"11.7 upbm affinity estimate (log intensity, higher = more binding, comparable within an allelic series)"
CATCAGCG,binding signal,HOXB4 [1],"10.1 upbm affinity estimate (log intensity, higher = more binding, comparable within an allelic series)"
same,binding signal,HOXB4 [2],"10.3 upbm affinity estimate (log intensity, higher = more binding, comparable within an allelic series)"
TGGCATAA,binding signal,HOXB4 [1],"10 upbm affinity estimate (log intensity, higher = more binding, comparable within an allelic series)"
same,binding signal,HOXB4 [2],"9.76 upbm affinity estimate (log intensity, higher = more binding, comparable within an allelic series)"
AATTGGTA,binding signal,HOXB4 [1],"10.7 upbm affinity estimate (log intensity, higher = more binding, comparable within an allelic series)"
same,binding signal,HOXB4 [2],"11 upbm affinity estimate (log intensity, higher = more binding, comparable within an allelic series)"
AGCTTGGA,binding signal,HOXB4 [1],"7.7 upbm affinity estimate (log intensity, higher = more binding, comparable within an allelic series)"
same,binding signal,HOXB4 [2],"7.63 upbm affinity estimate (log intensity, higher = more binding, comparable within an allelic series)"
CAGGACGC,binding signal,HOXB4 [1],"7.75 upbm affinity estimate (log intensity, higher = more binding, comparable within an allelic series)"
same,binding signal,HOXB4 [2],"7.46 upbm affinity estimate (log intensity, higher = more binding, comparable within an allelic series)"
GGAGTAAA,binding signal,HOXB4 [1],"9.68 upbm affinity estimate (log intensity, higher = more binding, comparable within an allelic series)"
same,binding signal,HOXB4 [2],"9.73 upbm affinity estimate (log intensity, higher = more binding, comparable within an allelic series)"
CTGGCGAC,binding signal,HOXB4 [1],"7.56 upbm affinity estimate (log intensity, higher = more binding, comparable within an allelic series)"
same,binding signal,HOXB4 [2],"7.45 upbm affinity estimate (log intensity, higher = more binding, comparable within an allelic series)"
AGCCGCGG,binding signal,HOXB4 [1],"7.58 upbm affinity estimate (log intensity, higher = more binding, comparable within an allelic series)"
same,binding signal,HOXB4 [2],"7.46 upbm affinity estimate (log intensity, higher = more binding, comparable within an allelic series)"
AGCCCCCA,binding signal,HOXB4 [1],"7.49 upbm affinity estimate (log intensity, higher = more binding, comparable within an allelic series)"
same,binding signal,HOXB4 [2],"7.6 upbm affinity estimate (log intensity, higher = more binding, comparable within an allelic series)"
CTACCGCC,binding signal,HOXB4 [1],"7.59 upbm affinity estimate (log intensity, higher = more binding, comparable within an allelic series)"
same,binding signal,HOXB4 [2],"7.48 upbm affinity estimate (log intensity, higher = more binding, comparable within an allelic series)"
CGCCGTGC,binding signal,HOXB4 [1],"7.83 upbm affinity estimate (log intensity, higher = more binding, comparable within an allelic series)"
same,binding signal,HOXB4 [2],"7.83 upbm affinity estimate (log intensity, higher = more binding, comparable within an allelic series)"
ACAACGAT,binding signal,HOXB4 [1],"9.88 upbm affinity estimate (log intensity, higher = more binding, comparable within an allelic series)"
same,binding signal,HOXB4 [2],"9.27 upbm affinity estimate (log intensity, higher = more binding, comparable within an allelic series)"
ATCTATAA,binding signal,HOXB4 [1],"11 upbm affinity estimate (log intensity, higher = more binding, comparable within an allelic series)"
same,binding signal,HOXB4 [2],"11.1 upbm affinity estimate (log intensity, higher = more binding, comparable within an allelic series)"
CGTCGTTA,binding signal,HOXB4 [1],"10.9 upbm affinity estimate (log intensity, higher = more binding, comparable within an allelic series)"
same,binding signal,HOXB4 [2],"11 upbm affinity estimate (log intensity, higher = more binding, comparable within an allelic series)"
AAACGAGT,binding signal,HOXB4 [1],"9.6 upbm affinity estimate (log intensity, higher = more binding, comparable within an allelic series)"
same,binding signal,HOXB4 [2],"9.41 upbm affinity estimate (log intensity, higher = more binding, comparable within an allelic series)"
CGGGATGC,binding signal,ALX1 [3],"6.54 upbm affinity estimate (log intensity, higher = more binding, comparable within an allelic series)"
same,binding signal,ALX1 [4],"6.46 upbm affinity estimate (log intensity, higher = more binding, comparable within an allelic series)"
same,binding signal,ALX1 [5],"6.51 upbm affinity estimate (log intensity, higher = more binding, comparable within an allelic series)"
CGGGAAAG,binding signal,ALX1 [3],"6.35 upbm affinity estimate (log intensity, higher = more binding, comparable within an allelic series)"
same,binding signal,ALX1 [4],"6.49 upbm affinity estimate (log intensity, higher = more binding, comparable within an allelic series)"
same,binding signal,VAX1 [6],"7.08 upbm affinity estimate (log intensity, higher = more binding, comparable within an allelic series)"
same,binding signal,VAX1 [7],"7.2 upbm affinity estimate (log intensity, higher = more binding, comparable within an allelic series)"
same,binding signal,ALX1 [5],"6.44 upbm affinity estimate (log intensity, higher = more binding, comparable within an allelic series)"
same,binding signal,VAX1 [8],"7.08 upbm affinity estimate (log intensity, higher = more binding, comparable within an allelic series)"
CTCCCGGC,binding signal,HOXD13 [9],"9.46 upbm affinity estimate (log intensity, higher = more binding, comparable within an allelic series)"
same,binding signal,HOXD13 [10],"9.39 upbm affinity estimate (log intensity, higher = more binding, comparable within an allelic series)"
same,binding signal,ALX3 [11],"7.57 upbm affinity estimate (log intensity, higher = more binding, comparable within an allelic series)"
same,binding signal,ALX3 [12],"7.75 upbm affinity estimate (log intensity, higher = more binding, comparable within an allelic series)"
same,binding signal,HOXD13 [13],"9.4 upbm affinity estimate (log intensity, higher = more binding, comparable within an allelic series)"
same,binding signal,ALX3 [14],"7.74 upbm affinity estimate (log intensity, higher = more binding, comparable within an allelic series)"
same,binding signal,ALX3 [15],"7.67 upbm affinity estimate (log intensity, higher = more binding, comparable within an allelic series)"
CTGGGGGA,binding signal,ALX3 [11],"7.77 upbm affinity estimate (log intensity, higher = more binding, comparable within an allelic series)"
same,binding signal,ALX3 [12],"7.72 upbm affinity estimate (log intensity, higher = more binding, comparable within an allelic series)"
same,binding signal,ALX3 [14],"7.67 upbm affinity estimate (log intensity, higher = more binding, comparable within an allelic series)"
same,binding signal,ALX3 [15],"7.72 upbm affinity estimate (log intensity, higher = more binding, comparable within an allelic series)"
CGGGCTGC,binding signal,PROP1 [16],"6.7 upbm affinity estimate (log intensity, higher = more binding, comparable within an allelic series)"
same,binding signal,PROP1 [17],"6.83 upbm affinity estimate (log intensity, higher = more binding, comparable within an allelic series)"
same,binding signal,PROP1 [18],"6.68 upbm affinity estimate (log intensity, higher = more binding, comparable within an allelic series)"
